TGFb SMAD3 inh = blocks TGF-b signaling | hit rate 1.2% among 410,000 | Potency, µM (highest dose often 46.1 µM), inactives show at the highest dose activity, negative = inhibition, actives largely listed as inhibitors | HepG2 CAGA-GFP TGF-b/SMAD3 reporter, GFP fluorescence, 18 h; TGF-beta stimulated, 500 pg/mL final | AID 588855; further: on the % scale 0 is the no-effect control and ±100 the full control effect; nearly all actives have a fitted effect of over 65% in size
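Inhibition was scored as loss of TGF-beta-induced (500 pg/mL final, 18 hours, 37 degrees C) GFP in HEPG2 cells carrying a CAGA-GFP reporter, in DMEM with 1% FBS. Well GFP was summed per cell; Activity was normalised to unstimulated and stimulated DMSO wells, then concentration-response fitting.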
HT1080 IDH1KD tx = kills HT-1080 cells with IDH1 knockdown; AID 686971; HT-1080 IDH1 knockdown viability, ATP luminescence, 48 h; Potency, µM (top dose mostly 46.1 µM), for the others: at the highest dose activity, negative = toxicity, hits mostly cytotoxic; hit rate 2% among 360,000;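 further: 0% = DMSO wells and -100% = cell-free medium wells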
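Assay cells: HT-1080 with IDH1 knockdown, 750 per well, RPMI/5% FBS. Exposure: 48 h at 37 °C following 2 h pre-incubation. Read: CellTiter-Glo luminescence; fitted concentration-response, curve class assigned.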
HT1080-NT tox = kills 2HG-producing HT-1080-NT fibrosarcoma cells. HT-1080-NT fibrosarcoma viability, CellTiter-Glo ATP luminescence, 48 h. Potency, µM (titrated, usually from 46.1 µM), for the others: top-dose activity, negative = less viability, actives largely listed as cytotoxic. hit rate 1.6% among 360,000;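 further: NT is the 2HG producing partner of a matched IDH1 knockdown line; 0% = DMSO-treated cells and -100% = media-only wells without cells; nearly all actives have a fitted effect of over 55% in size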
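Viability of the 2HG-overproducing fibrosarcoma line after 48 hours of compound exposure at 37 degrees C was determined by luminescence with CellTiter-Glo, and concentration-effect curves were then fitted and categorized.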
HepG2 tox-1 = counter-screen for TGF-b inhibitors: cytotoxicity in HepG2 cells; Potency, µM (top dose mostly 46.1 µM), for inactives: at the highest dose activity change, negative = cytotoxicity, hits mostly cytotoxic; AID 588856; hit rate 0.76% among 410,000; HepG2 CAGA-GFP viability, ATP luminescence, 18 h
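HepG2 CAGA-GFP cells (1000/well, DMEM with 1% FBS) received compound, then TGF-beta at 500 pg/mL final, and were incubated 18 hours at 37 degrees C. Viability was read by CellTiter-Glo luminescence. Media-only wells were set as complete cell-killing and DMSO as no toxicity.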
S2 tox = reduces viability in counter-screen for ATXN expression inhibitors; S2 cells (HEK-293 line with an ATXN2-luciferase reporter) viability, CellTiter-Fluor protease fluorescence, 24 h; Potency, µM (highest dose often 56.7 µM), usual class: cytotoxic; hit rate 0.49% among 400,000; further: nearly all actives have a fitted effect of over 40% in size
ATXN2 expr inh = ATXN2 expression inhibition | AID 1745845 | hit rate 0.72% among 360,000 | Potency, µM (series often up to 57 µM), for inactives: at the top dose activity change, negative = inhibition, usual class: inhibitors | HEK-293 ATXN2-luciferase reporter, luminescence, 24 h; further: on the % scale 0 is the no-effect control and ±100 the full control effect; nearly all actives have a fitted effect of over 55% in size
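ATXN2-luciferase reporter cells (luciferase flanked by upstream and downstream ATXN2 gene portions) were treated 24 h at 37 °C with compounds at up to 57 uM. SteadyGlo luminescence gave expression; GF-AFC fluorescence gave viability.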
TGFb CAGA inh = confirmation of TGF-b signaling inhibitors in HepG2 reporter cells | shares compounds with TGFb SMAD3 inh | HepG2 CAGA-GFP TGF-b reporter, GFP fluorescence, 18 h; cells stimulated with TGF-beta, 500 pg/mL | Potency, µM (series often up to 46.1 µM), for inactives: top-dose activity, negative = inhibition, most hits filed as inhibitors | hit rate 63% among 1,600; further: on the % scale 0 is the no-effect control and ±100 the full control effect; nearly all actives have a fitted effect of over 65% in size
HepG2 tox-2 = counter-screen for TGF-b inhibitors: cytotoxicity in HepG2 cells | shares compounds with TGFb SMAD3 inh | HepG2 CAGA-GFP viability, ATP luminescence, 18 h; cells stimulated with TGF-beta, 500 pg/mL | Potency, µM (series often up to 46.1 µM), inactives show top-dose activity, negative = cytotoxicity, most hits filed as inhibitors | hit rate 27% among 1,600; further: on the % scale 0 is the no-effect control and ±100 the full control effect; nearly all actives have a fitted effect of over 70% in size
CCL64 TGFb inh = orthogonal confirmation of TGF-b inhibitors in CCL64 cells. AID 720536. Potency, µM (highest dose often 46.1 µM), inactives show top-dose activity, negative = inhibition, hits mostly inhibitors. shares compounds with TGFb SMAD3 inh. CCL64 CAGA-GFP reporter, TGF-b stimulated, GFP fluorescence, 18 h. hit rate 41% among 1,600; further: nearly all actives have a fitted effect of over 65% in size
TGFb COP inh = TGF-b inhibition validated with COP promoter. Potency, µM (highest dose often 46.1 µM), for the others: at the highest dose activity, negative = inhibition, actives largely listed as inhibitors. hit rate 3% among 1,600. AID 720537. HepG2 COP-GFP TGF-b reporter, GFP fluorescence, 18 h; cells stimulated by added recombinant TGF-beta. shares compounds with TGFb SMAD3 inh; further: nearly all actives have a fitted effect of over 70% in size
* hit, by the source's call; i = inactive; ? = inconclusive; . = no result shown; [ ] = dose if it differs, or a comment. Sampled rows, rich in hits. Any-hit rate of the full collection: about 3.9%. The call rests on the fitted dose curve; in most records, active means well fitted curve in the direction sought with a large enough effect; inconclusive means small, poorly fitted or top-dose-only effect, or another doubt; inactive means no such curve, though single readings can be large; an effect the other way counts as inactive or inconclusive. Potency means the concentration at half of the fitted maximal effect.

SMILES | TGFb SMAD3 inh | HT1080 IDH1KD tx | HT1080-NT tox | HepG2 tox-1 | S2 tox | ATXN2 expr inh | TGFb CAGA inh | HepG2 tox-2 | CCL64 TGFb inh | TGFb COP inh
CN(C)S(=O)(=O)c1ccc2c(c1)N(CC(=O)N1CCN(c3ccccc3F)CC1)CCS2 | -1% | . | . | -1% | i | -10% | . | . | . | .
Cc1ccc(NC(=O)COC(=O)C2(c3ccc(Cl)cc3)CCCC2)cc1 | 10µM* | ? | ? | -41% | ? | ? | ? | ? | ? | 29%
C[C@@H]1CCCCO[C@H](CN(C)Cc2ccc(Cl)c(Cl)c2)[C@H](C)CN([C@@H](C)CO)C(=O)c2cc(NC(=O)Nc3ccc(F)cc3)ccc2O1 | 10µM* | ? | -28% | -23% | ? | ? | 5.8µM* | ? | 5.8µM* | 48%
C[C@@H]1C[C@H]2[C@@H]3CCC4=CC(=O)C=C[C@]4(C)[C@@]3(F)[C@@H](O)C[C@]2(C)[C@@]1(O)C(=O)COC(=O)c1ccncc1 | . | . | . | . | i | -2% | . | . | . | .
NC(=O)CC(NC(=O)c1ccc(Br)cc1)c1ccc(N2CCC(Cc3ccccc3)CC2)c([N+](=O)[O-])c1 (stereo unspecified) | 10µM* | ? | -23% | -31% | i | -26% | ? | 21µM* | ? | -4%
Cc1cnc(-n2ncc(C(=O)N(CCO)C(C)C)c2-c2cccs2)nc1-c1ccc(F)cc1 | . | . | . | . | i | . | . | . | . | .
Cc1cccc(N2CCN(C(=O)C3CCCN(C(=O)c4cc5sccc5n4C)C3)CC2)c1C (stereo unspecified) | ? | . | . | -30% | i | ? | . | . | . | .
O=C(Nc1ccc(Cl)cc1Cl)[C@@H]1CC=C[C@@H]2CCN(C3CC3)C(=O)[C@@H]21 | ? | . | . | 9% | . | . | . | . | . | .
O=C(c1ccc(Br)cc1)N(Cc1nc2ccccc2c(=O)[nH]1)C1CCCC1 | 11µM* | 23µM* | ? | -13% | i | -33% | 23µM* | -25% | -10% | 19%
O=C(c1sc2ccccc2c1Cl)N(Cc1cccs1)C1CCS(=O)(=O)C1 (stereo unspecified) | ? | -9% | -1% | -15% | i | 3% | . | . | . | .
O=C1C(c2cccc(Br)c2)N(CCc2ccccc2)C(=O)CN1C1CCCCC1 (stereo unspecified) | -9% | . | . | -4% | . | . | . | . | . | .
CC1=C(CO)C(=O)OC([C@@H](C)C2CC[C@H]3C4C[C@H]5O[C@]56[C@@H](O)C=CC(=O)[C@]6(C)C4CC[C@]23C)C1 (stereo partly specified) | 2.8µM* | 18µM* | 21µM* | -106% | 5.6µM* | 3.2µM* | 0.58µM* | 2.3µM* | 1.2µM* | ?
COc1ccccc1NS(=O)(=O)c1cccc(NC(=O)Nc2ccccc2)c1 | 10µM* | -9% | -9% | -25% | i | -29% | ? | ? | ? | 57%
COc1ccc(CC(=O)N(Cc2nc(-c3ccc(C)cc3)no2)C(C)C)cc1 | -17% | . | . | -28% | ? | -30% | . | . | . | .
Cc1ccc(CNC(=O)C2CCN(C(=O)N3CC(C)Oc4ccc(Cl)cc43)CC2)cc1 (stereo unspecified) | ? | . | . | -23% | . | . | . | . | . | .
CCOC(=O)c1c(C)n(C)c2ccc(O)c(CN(C)C)c12 | ? | -14% | -17% | -17% | i | ? | . | . | . | .
Cc1ccc2[nH]c(=O)c3cc(C(=O)N(C)c4ccc(Br)cc4)sc3c2c1 | -3% | . | . | -20% | i | 11% | . | . | . | .
c1ccc2c(c1)ccc1ccccc12 | -12% | 1% | 0% | -8% | i | -5% | . | . | . | .
Cc1nc(Nc2nc(CSc3nc4ccccc4[nH]3)cc(=O)[nH]2)nc2ccccc12 | 18µM* | 4.6µM* | 4.1µM* | -16% | ? | -4% | 5.2µM* | 4.1µM* | 6.5µM* | 38%
CCNC(=O)N1c2ccc(OCC)cc2C(C)=CC1(C)C | -12% | 16% | 23% | -5% | i | 1% | . | . | . | .
CCn1nc(C)c2c(-c3ccccc3)cc(=O)n(C(C)C(=O)NCc3ccc(C)cc3)c21 (stereo unspecified) | ? | . | . | -18% | ? | -37% | . | . | . | .
O=S(=O)(c1ccc2nc(SCc3ccc(Cl)cc3)[nH]c2c1)N1CCOCC1 | 10µM* | -28% | -19% | -19% | i | -21% | 12µM* | -23% | ? | 20%
CCOC(=O)c1nc2sc(C)c(C)c2c(=O)[nH]1 | 0% | 1% | 8% | -6% | i | -3% | . | . | . | .
CCCOc1ccccc1N/C(=N/c1nc(C)cc(C)n1)NC(=O)COc1ccc(OC)cc1 | 10µM* | -13% | -15% | -7% | i | -34% | 13µM* | -27% | ? | 24%
CCOC(=O)c1c(-c2cccs2)csc1N | ? | -22% | -15% | -17% | i | 4% | -8% | -2% | 5% | 0%
COc1ccccc1C1CN(CC(=O)N2CCC(N3CCOCC3)CC2)Cc2ccccc2O1 (stereo unspecified) | . | . | . | . | i | . | . | . | . | .
CC(=O)Nc1ccc(S(=O)(=O)Nc2c(C)nn(-c3ccccc3)c2C)cc1 | 2% | 6%[9.24 µM] | -25% | 11% | ? | -18% | . | . | . | .
COC(=O)[C@@]1(Cc2ccccc2)[C@H]2C(=O)N(Cc3ccccc3)C(=O)[C@H]2[C@H]2CN=C(SCC3CC3)N21 | 11µM* | 7% | 3% | -15% | ? | -17% | ? | ? | ? | 37%
COc1ccc2oc(=Nc3cc(F)ccc3F)c(C(N)=O)cc2c1 | 8.9µM* | ? | ? | -7% | i | -30% | ? | 0% | -6% | 22%
COc1ccccc1NC(=O)c1sc2nc(-c3cc4cc(Cl)ccc4oc3=O)[nH]c(=O)c2c1C | 16% | . | . | 2% | . | . | . | . | . | .
